About 79,000 compounds went through this panel and 15% of them were active in at least one assay; those are over-represented in the sample as a whole. Calls of active or inactive are those of the source. Rule as the data show it: active = growth inhibition above about 70%; inactive = the rest.
Columns and labels:
[1] = NCI Yeast Anticancer Drug Screen. Data for the rad50 strain (AID 155);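 also: 0% = growth of vehicle-only cultures of the same strain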; conditions: S. cerevisiae rad50 strain growth inhibition; at 50.0 µM; active compounds read high
Procedure, shortened: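 Readout: growth inhibition relative to vehicle-treated cultures. Compound exposure was carried out in a genetically defined yeast strain deficient in DNA damage repair.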

[2] = NCI Yeast Anticancer Drug Screen. Data for the mec2-1 strain (AID 157); conditions: S. cerevisiae mec2-1 strain, at 50.0 µM, active compounds read high
Procedure, shortened: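 Growth inhibition is read against vehicle-treated controls after compound exposure of the mec2-1 yeast strain, which is defective in DNA damage repair or cell cycle control.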

[3] = NCI Yeast Anticancer Drug Screen. Data for the sgs1 mgt1 strain (AID 161);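 also: 0% = growth of cultures given vehicle only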; conditions: S. cerevisiae sgs1 mgt1 strain, at 50.0 µM, active compounds read high
Procedure, shortened: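 This yeast growth screen uses a strain with defined DNA-repair lesions; compound-treated growth is compared with vehicle-treated growth.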

[4] = NCI Yeast Anticancer Drug Screen. Data for the cln2 rad14 strain (AID 165);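 also: 0% = growth equal to vehicle treated cultures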; conditions: S. cerevisiae cln2 rad14 strain, at 50.0 µM, active compounds read high
Procedure, shortened: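 Growth inhibition, relative to vehicle-treated controls, is the read-out. The test organism is a yeast strain with defined genetic alterations, cln2 rad14.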

[5] = NCI Yeast Anticancer Drug Screen. Data for the bub3 strain (AID 167); conditions: S. cerevisiae bub3 mutant strain, at 50.0 µM, active compounds read high
Procedure, shortened: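 Readout: yeast growth inhibition, expressed relative to vehicle-only wells. The test organism is a mutant strain from a panel with lesions in DNA repair or checkpoint genes.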

[6] = NCI Yeast Anticancer Drug Screen. Data for the mlh1 rad18 strain (AID 175); conditions: S. cerevisiae mlh1 rad18 strain growth inhibition; at 50.0 µM; active compounds read high
Procedure, shortened: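 Cells of a genetically altered yeast strain, deficient in DNA damage repair, were treated with compound. Their growth was then compared with that of vehicle-treated cultures to give inhibition.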

Measured: growth inhibition

CCCCCCCCCCCCCCCCCCC1=CC(=O)c2ccccc2C1=O
inactive: [1] 16.1% | [2] 3% | [3] 25.6% | [4] 31% | [5] 8.4% | [6] 14.9%

c1ccc(CSc2cnnc3ccccc23)cc1
inactive: [1] 3.9% | [2] -10.8% | [3] 6% | [4] -11.1% | [5] 14.1% | [6] 31.9%

COc1n[nH]c(N)n1
inactive: [1] 8.3% | [2] 12.8% | [3] 3.8% | [4] 22.8% | [5] 25.6% | [6] 20.2%

O=C(Nc1cccc(O)c1)c1ccc([N+](=O)[O-])cc1
inactive: [1] 1.5% | [2] 18.6% | [3] 14.4% | [4] -15.3% | [5] 19.7% | [6] 23.4%

O=C1Sc2ccccc2Cn2cccc21
inactive: [1] -1.7% | [2] 13% | [3] 13.3% | [4] -19.6% | [5] -6.3% | [6] 8.7%

NC(=O)c1ccc(NC=O)cc1
inactive: [1] -10.3% | [2] 22.2% | [3] -18.9% | [4] 25.1% | [5] -18.1% | [6] -18.9%

COc1ccc(/C=N/NC(=O)O)cc1
inactive: [1] 4.55% | [2] -5.35% | [3] -24% | [4] -12.3% | [5] -32.5% | [6] -18.4%

CCCCCCCN(CCCCCCC)CC(O)c1c(OC)c2ccccc2c2ccccc12 (stereo not given)
active: [1] 94.8% | [3] 96.2% | [4] 93% | [6] 93.7%
inactive: [2] 34.4% | [5] 24.9%

O=c1oc2ccccc2c(O)c1Oc1ccccc1
inactive: [1] -7.35% | [2] 3.5% | [3] -15.3% | [4] -10.7% | [5] -12.5% | [6] -1.05%

CC=C=C(C)CN
inactive: [1] -6.4% | [2] -3.8% | [3] -9.6% | [4] -7.95% | [5] -6.25% | [6] -8.45%

COc1ccc(C(=O)O[C@H]2[C@@H]3C=CO[C@@H](OC4OC(CO)C(O)C(O)C4O)[C@@H]3[C@@]3(CO)O[C@@H]23)cc1O (stereo not given in full)
inactive: [1] 31.9% | [2] 23.9% | [3] -3.4% | [4] 11.7% | [5] 34.3% | [6] 38.6%

O=c1nc(-c2ccccc2)cc(Cc2ccc3ccccc3n2)[nH]1
inactive: [1] 30.1% | [2] 25.8% | [3] 26.1% | [4] -29.8% | [5] 47% | [6] 28.9%

CC(C)OC(=O)N1CCCC1
inactive: [1] 12% | [2] 13.8% | [3] 6.05% | [4] -20% | [5] 13.9% | [6] -17.4%

O=S(=O)(c1ccc(O)c(Cl)c1)c1ccc(O)c(Cl)c1
inactive: [1] 32.8% | [2] 37.5% | [3] 16.1% | [4] 36.7% | [5] 47.2% | [6] 31.1%

O=C(c1ccccc1)C1C(/C=C/c2ccccc2)C(C(=O)c2ccccc2)C1/C=C/c1ccccc1 (stereo not given)
inactive: [1] 41.2% | [2] -7.1% | [3] 11.8% | [4] 0.4% | [5] -4.5% | [6] 3.25%

CC1(O)CCC2CC1C2(C)CO (stereo not given)
inactive: [1] 2% | [2] 7.45% | [3] -9.15% | [4] -28.4% | [5] -7.05% | [6] 3.1%

C/C(=N\N=C(/C)c1ccc(N)cc1)c1ccc(N)cc1
inactive: [1] 15.9% | [2] 5% | [3] 1.9% | [4] -3.3% | [5] 13.9% | [6] 9%

COC(=O)C1(Br)c2ccccc2-c2ccccc21
inactive: [1] -3.15% | [2] 17.7% | [3] 0.45% | [4] -22.4% | [5] 8.5% | [6] -9.3%

N#CCCN(c1ccc(C=Nc2ccc(C(=O)O)cc2)cc1)S(=O)(=O)c1ccccc1
inactive: [1] -0.1% | [2] -29.6% | [3] 7.4% | [4] 5.75% | [5] 19.9% | [6] -11.1%

COc1ccc(-c2oc3cc(OC)c(OC)c(OC)c3c(=O)c2O)cc1O
active: [3] 77.6% | [6] 70.2%
inactive: [1] 62.5% | [2] 50.5% | [4] 44.8% | [5] 65.4%

— PubChem BioAssay (NCI)
